# Calls of active or inactive are those of the source.
# Key:
# [1] = system: Plasmodium falciparum Sir2 (PF13_0152, Sir2A); test: Plasmodium falciparum Sir2A binding compounds – biochemical, small-molecule microarray, 635 nm fluorescence, primary screen (AID 1098); conditions: fluorescence 635 nm, higher = more signal;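 also: score merges spot fluorescence intensity with its signal-to-noise ratio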
# [2] = probe aDKK1 binding to arrayed compounds – biochemical, biotinylated probe, 635/667 nm fluorescence, primary screen (AID 1099); conditions: small-molecule microarray, higher = more signal;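 also: score merges 667nm spot fluorescence with signal to noise across triplicate slides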
# [3] = probe aCHRDL2 binding to arrayed compounds – biochemical, biotinylated probe, 635/667 nm fluorescence, primary screen (AID 1100); conditions: small-molecule microarray, higher = more signal
# [4] = change in splice reporter luminescence, either direction, cell-based, HEK293, spliceosome inhibition project, primary screen (AID 1101); conditions: HEK293 splicing luciferase reporter, 24 h, higher = more signal, called active from +8 up or from −8 down;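 also: HEK293 cells carrying a splicing-competent luciferase reporter gene; test concentration not given here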
# [5] = target: Fibroblast growth factor 10 (Homo sapiens) (UniProt O15520); test: compounds binding fibroblast growth factor 10 – biochemical, small-molecule microarray, 635 nm fluorescence, primary screen (AID 1102); conditions: FGF10 binding, fluorescence 635 nm, higher = more signal
# [6] = system: glycogen synthase kinase-3 (GSK3A per assay name; protocol says GSK3B); test: compounds binding glycogen synthase kinase-3 – biochemical, small-molecule microarray, 635 nm fluorescence, GSK3A, primary screen (AID 1103); conditions: fluorescence 635 nm, higher = more signal; also: the record names both GSK3A and GSK3B
# [7] = target: Epidermal growth factor receptor (Homo sapiens) (UniProt P00533); test: compounds binding epidermal growth factor receptor – biochemical, small-molecule microarray, 635 nm fluorescence, primary screen (AID 1104); conditions: EGFR binding, higher = more signal;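 also: score merges 667 nm emission intensity with spot signal to noise over triplicate slides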
# [8] = target: Follistatin-related protein 3 (Homo sapiens) (UniProt O95633); test: compounds binding follistatin-related protein 3 – biochemical, small-molecule microarray, 635 nm fluorescence, primary screen (AID 1105); conditions: FSTL3 binding, higher = more signal;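 also: score merges emission near 667 nm and signal to noise per printed spot across three slides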
# [9] = target: Dickkopf-related protein 1 (Homo sapiens) (UniProt O94907); test: small molecules binding DKK1 protein – biochemical, small-molecule microarray, 635 nm fluorescence scan, primary screen (AID 1106); conditions: higher = more signal;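 also: score merges emission near 667 nm with signal to noise over three replicate slides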
# [10] = system: Inhibin beta A chain (activin A); test: small molecules binding activin A – biochemical, small-molecule microarray, 635 nm fluorescence scan, primary screen (AID 1107); conditions: INHBA, higher = more signal;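 also: mouse activin A protein probed at 4.33 µg/mL on printed slides; score merges bound-protein fluorescence near 667 nm with spot signal-to-noise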
# [11] = system: Human papillomavirus type 1a protein E7 (residues 44-93); test: small molecules binding HPV E7 44-93 – biochemical, small-molecule microarray, residues 44-93, 635 nm fluorescence, primary screen (AID 1108); conditions: fluorescence 635 nm, higher = more signal;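 also: E7 fragment applied at 1 µg/mL in TBST for 1 h at 4 C; score combines spot fluorescence with its signal to noise ratio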
# [12] = hepatitis C replication reporter changes, two-sided – Huh7 cells, luciferase reporter, HCV replication inhibitor project, primary screen (AID 1109); conditions: Huh7 HCV replicon luciferase reporter, 48 h; higher = more signal;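 also: huh7 hepatoma cells harbouring a luciferase neomycin HCV replicon reporter; luciferase luminescence as measure of HCV replicon replication; test concentration not given here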
# [13] = target: Left-right determination factor 2 (Homo sapiens) (UniProt O00292); test: small molecules binding LEFTY2 protein – biochemical, small-molecule microarray, 635 nm fluorescence scan, primary screen (AID 1110); conditions: higher = more signal
# [14] = target: Calmodulin-1 (Homo sapiens) (UniProt P0DP23); test: small molecules binding calmodulin-1 with EGTA – biochemical, small-molecule microarray, Cy5-labelled CALM1, profiling panel (AID 1111); conditions: Cy5-CALM1 binding fluorescence, higher = more signal;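 also: labelled calmodulin applied in Tris saline Tween buffer holding calcium plus EGTA and DTT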
# [15] = target: Calmodulin-1 (Homo sapiens) (UniProt P0DP23); test: small molecules binding Ca-loaded calmodulin-1 – biochemical, small-molecule microarray, Cy5-labelled CALM1, plus calcium, artefact control for SMM control-protein annotation, profiling panel (AID 1112); conditions: Cy5-CALM1 binding fluorescence, higher = more signal;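 also: score merges spot fluorescence with signal to noise from triplicate slides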
# [16] = probe aWnt5a binding to arrayed compounds – biochemical, biotinylated probe, 635/667 nm fluorescence, primary screen (AID 1113); conditions: small-molecule microarray, higher = more signal;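 also: score merges 667 nm fluorescence intensity with signal-to-noise per printed feature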
# [17] = probe aShh binding to arrayed compounds – biochemical, biotinylated probe, 635/667 nm fluorescence, primary screen (AID 1114); conditions: small-molecule microarray, higher = more signal;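 also: probe is biotin-labelled aShh protein from a stem cell growth factor screen; measures binding of labelled protein to compounds printed on the slide; score merges feature fluorescence at 667 nm with signal-to-noise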
# [18] = probe aNog binding to arrayed compounds – biochemical, biotinylated probe, 635/667 nm fluorescence, primary screen (AID 1115); conditions: small-molecule microarray, higher = more signal;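 also: probe is biotinylated aNog protein used at 0.15 µg/mL for 1 h at 4 C; z-score combines 667 nm fluorescence of each spot with its signal to noise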
# [19] = target: Torsin-1A-interacting protein 1 (Homo sapiens) (UniProt Q5JTV8); test: compound microarray binding of lysate hLAP1 – cell lysate, small-molecule microarray, COS7 lysate, 635/667 nm fluorescence, primary screen (AID 1116); conditions: 635 nm fluorescence, higher = more signal
# [20] = target: Alpha-bungarotoxin (Bungarus multicinctus) (UniProt P60615); test: compounds binding labelled alpha-BTX control protein – biochemical, small-molecule microarray, Alexa647 label, 635/667 nm fluorescence, artefact control for SMM control protein annotation, profiling panel (AID 1117); conditions: alpha-BTX-A647 binding fluorescence, higher = more signal
# Chain of Alpha-bungarotoxin (Bungarus multicinctus) (P60615 whole entry, looked up): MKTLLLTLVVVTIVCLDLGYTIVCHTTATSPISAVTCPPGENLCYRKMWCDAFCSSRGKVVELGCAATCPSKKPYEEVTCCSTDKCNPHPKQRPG
# Chain of Follistatin-related protein 3 (Homo sapiens) (O95633 whole entry, looked up): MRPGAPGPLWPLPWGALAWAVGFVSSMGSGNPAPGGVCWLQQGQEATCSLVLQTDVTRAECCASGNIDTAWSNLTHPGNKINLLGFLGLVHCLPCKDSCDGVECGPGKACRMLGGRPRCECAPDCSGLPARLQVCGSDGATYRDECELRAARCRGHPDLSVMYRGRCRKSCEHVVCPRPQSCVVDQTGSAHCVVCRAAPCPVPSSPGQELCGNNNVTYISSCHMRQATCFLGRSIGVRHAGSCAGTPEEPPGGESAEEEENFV
# Chain of Epidermal growth factor receptor (Homo sapiens) (P00533 whole entry, looked up): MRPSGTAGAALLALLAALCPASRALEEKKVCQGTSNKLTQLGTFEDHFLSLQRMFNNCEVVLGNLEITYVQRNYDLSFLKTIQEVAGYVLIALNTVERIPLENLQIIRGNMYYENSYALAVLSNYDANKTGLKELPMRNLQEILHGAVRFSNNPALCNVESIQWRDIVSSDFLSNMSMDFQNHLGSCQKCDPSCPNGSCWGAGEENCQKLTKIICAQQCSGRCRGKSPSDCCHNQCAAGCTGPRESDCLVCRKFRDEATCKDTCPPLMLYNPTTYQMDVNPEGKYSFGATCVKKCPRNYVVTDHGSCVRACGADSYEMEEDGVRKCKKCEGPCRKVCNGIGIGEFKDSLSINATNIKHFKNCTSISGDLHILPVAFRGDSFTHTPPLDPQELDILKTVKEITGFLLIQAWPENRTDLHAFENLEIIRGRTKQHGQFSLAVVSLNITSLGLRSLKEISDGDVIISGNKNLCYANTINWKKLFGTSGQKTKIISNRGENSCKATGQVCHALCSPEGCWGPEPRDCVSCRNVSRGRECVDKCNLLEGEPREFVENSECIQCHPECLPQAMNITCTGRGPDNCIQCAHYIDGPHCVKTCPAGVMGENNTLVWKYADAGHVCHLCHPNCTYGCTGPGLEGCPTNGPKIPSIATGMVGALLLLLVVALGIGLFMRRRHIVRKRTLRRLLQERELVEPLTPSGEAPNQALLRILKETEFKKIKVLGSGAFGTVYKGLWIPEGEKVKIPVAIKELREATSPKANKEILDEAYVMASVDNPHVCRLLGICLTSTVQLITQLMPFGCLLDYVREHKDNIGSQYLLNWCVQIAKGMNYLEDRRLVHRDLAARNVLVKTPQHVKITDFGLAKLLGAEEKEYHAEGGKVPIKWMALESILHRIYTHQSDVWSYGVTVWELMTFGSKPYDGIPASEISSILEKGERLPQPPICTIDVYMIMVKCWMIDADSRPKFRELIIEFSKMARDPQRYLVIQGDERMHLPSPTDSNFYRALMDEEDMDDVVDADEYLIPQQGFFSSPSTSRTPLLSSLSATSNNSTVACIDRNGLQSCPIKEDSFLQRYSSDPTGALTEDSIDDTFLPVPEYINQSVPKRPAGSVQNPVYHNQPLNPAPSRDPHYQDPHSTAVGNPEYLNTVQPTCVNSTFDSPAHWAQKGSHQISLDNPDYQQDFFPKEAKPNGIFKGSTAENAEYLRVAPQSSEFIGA
# Chain of Torsin-1A-interacting protein 1 (Homo sapiens) (Q5JTV8 whole entry, looked up): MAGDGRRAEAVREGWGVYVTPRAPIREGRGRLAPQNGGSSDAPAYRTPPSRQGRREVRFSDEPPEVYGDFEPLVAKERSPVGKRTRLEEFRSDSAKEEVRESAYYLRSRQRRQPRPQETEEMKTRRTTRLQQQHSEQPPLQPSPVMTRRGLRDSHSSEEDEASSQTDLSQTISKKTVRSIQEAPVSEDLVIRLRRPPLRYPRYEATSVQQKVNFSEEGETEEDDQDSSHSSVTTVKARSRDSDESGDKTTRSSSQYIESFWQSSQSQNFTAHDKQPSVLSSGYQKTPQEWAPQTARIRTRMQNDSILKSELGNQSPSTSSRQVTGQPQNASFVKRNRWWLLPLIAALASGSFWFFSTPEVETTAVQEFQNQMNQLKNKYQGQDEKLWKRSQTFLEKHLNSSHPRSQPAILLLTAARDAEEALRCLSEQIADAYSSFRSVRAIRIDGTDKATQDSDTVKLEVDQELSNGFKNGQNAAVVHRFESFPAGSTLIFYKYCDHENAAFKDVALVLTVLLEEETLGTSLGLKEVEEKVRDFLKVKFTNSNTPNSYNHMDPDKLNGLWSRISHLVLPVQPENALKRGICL
# Chain of Fibroblast growth factor 10 (Homo sapiens) (O15520 whole entry, looked up): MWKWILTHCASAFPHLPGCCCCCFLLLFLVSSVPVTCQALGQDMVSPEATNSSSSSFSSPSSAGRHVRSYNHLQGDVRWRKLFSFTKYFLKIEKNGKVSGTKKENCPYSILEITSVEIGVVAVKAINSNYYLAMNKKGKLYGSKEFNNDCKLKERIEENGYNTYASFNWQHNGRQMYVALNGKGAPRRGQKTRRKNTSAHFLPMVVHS
# Chain of Left-right determination factor 2 (Homo sapiens) (O00292 whole entry, looked up): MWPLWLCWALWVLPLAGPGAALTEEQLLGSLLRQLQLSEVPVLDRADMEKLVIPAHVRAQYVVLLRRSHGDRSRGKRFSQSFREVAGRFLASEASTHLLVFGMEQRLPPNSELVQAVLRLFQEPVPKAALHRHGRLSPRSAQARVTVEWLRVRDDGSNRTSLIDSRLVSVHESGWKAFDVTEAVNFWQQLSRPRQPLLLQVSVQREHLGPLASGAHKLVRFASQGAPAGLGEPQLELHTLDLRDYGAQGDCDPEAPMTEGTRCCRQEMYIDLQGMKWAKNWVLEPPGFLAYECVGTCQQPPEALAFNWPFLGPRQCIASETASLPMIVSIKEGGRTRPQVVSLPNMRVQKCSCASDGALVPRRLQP
# Chain of Dickkopf-related protein 1 (Homo sapiens) (O94907 whole entry, looked up): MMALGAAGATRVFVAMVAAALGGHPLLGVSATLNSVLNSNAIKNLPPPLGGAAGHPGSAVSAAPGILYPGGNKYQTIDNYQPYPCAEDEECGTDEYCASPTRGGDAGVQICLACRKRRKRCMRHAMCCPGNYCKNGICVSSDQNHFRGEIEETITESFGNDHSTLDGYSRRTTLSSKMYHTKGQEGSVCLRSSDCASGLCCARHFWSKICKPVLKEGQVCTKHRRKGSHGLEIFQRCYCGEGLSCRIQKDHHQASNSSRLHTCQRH
Compound,composite z-score [1],composite z-score [2],composite z-score [3],z-score [4],composite z-score [5],composite z-score [6],composite z-score [7],composite z-score [8],composite z-score [9],composite z-score [10],composite z-score [11],z-score [12],composite z-score [13],composite z-score [14],composite z-score [15],composite z-score [16],composite z-score [17],composite z-score [18],composite z-score [19],composite z-score [20]
COC(=O)[C@H](C)NC(=O)CCC1CC(OC(=O)NCc2ccc3c(c2)OCO3)CC2(CCCC(COC(=O)NCCOc3ccccc3)O2)O1 (stereo not given in full),0.46,-0.211,-0.636,-2.8 (inactive),0.658,1.29,0.536,0.649,0.679,0.0689,0.966,-0.424,0.581,-0.0874,-0.604,-0.129,-0.138,-0.283,0.267,0.83
CCc1cc2c(nc1CC)CCN(CCC(C)=NOC[C@@H](O)COCc1ccco1)C2,1.54,0.0564,0.202,-0.0287 (inactive),0.529,1.3,1.78,1.5,1.7,2.1,-1.51,-1.59,1.48,-0.729,-1.77,0.0663,0.547,-0.0965,1.11,0.64
O=C(CS)NCCCCCNC(=O)[C@H]1C[C@H]2C(=O)N3CCC[C@H]3C(=O)N2[C@H]1c1cccc(OCCO)c1,1.17,0.0187,0.367,0.378 (inactive),1.35,1.32,0.194,1.41,1.57,1.3,0.435,0.235,0.691,-0.8,-1,0.128,-0.138,-0.347,1.22,1.55
N#Cc1ccc(NN2C(C(O)c3cc(C(F)(F)F)cc(C(F)(F)F)c3)C=CC3C(=O)N(c4ccccc4)C(=O)C32)cc1 (stereo not given),0.666,0.175,1.04,0.628 (inactive),1.03,1.28,0.292,1.02,-0.62,0.733,1.39,-1.99,0.224,2.44,0.892,-0.0009,0.0326,-0.753,1.73,0.692
CCN1C(=O)[C@H]2[C@H]3[C@H](O)[C@H](O)CC(=NOC(C)CN4CCCCc5nc(C)c(C)cc54)[C@@H]3CC[C@H]2C1=O (stereo not given in full),0.438,-0.206,-0.667,0.279 (inactive),0.471,0.606,0.78,0.756,0.78,0.834,-0.504,-1.17,0.905,-2.14,-1.31,-0.184,0.0796,-0.0489,-0.401,-0.294
C=CCOC(=O)[C@H]1[C@@H]2C(=O)O[C@@H](c3ccccc3)[C@@H](c3ccccc3)N2[C@@H](c2ccc(OCCOC(=O)[C@H]3C[C@H]4C(=O)N[C@@H](Cc5ccccc5)C(=O)N4[C@H]3c3ccc(O)cc3)cc2)[C@]12C(=O)Nc1ccccc12,1.4,-0.206,-0.361,0.72 (inactive),1.15,1.18,0.892,1.22,1.06,-1.01,0.516,-1.32,0.933,0.743,0.0731,-0.0735,-0.0709,-0.112,0.985,1.46
COC(=O)CC1OC1[C@H](C)[C@@H](OC)C(C)C (stereo not given in full),0.505,-0.0977,-0.111,0.743 (inactive),0.142,-0.792,0.335,0.0479,0.82,1.32,-0.792,-0.0397,0.389,-0.723,-1.26,-0.1,-0.147,-0.487,0.601,0.93
C#C[C@@H]1Oc2ccccc2S(=O)(=O)N2CCC[C@H]12,-0.298,-0.105,-0.246,0.712 (inactive),0.111,-0.859,0.304,-0.0777,0.407,0.807,-0.638,0.206,0.273,-0.593,-0.867,0.0391,0.0893,0.186,0.237,-0.302
C=CC[C@@H]1C=C[C@H](ON=Cc2ccc(C(=O)N3[C@H](c4ccc(C)cc4)[C@@H](C)CC[C@H]3C(=O)OC)cc2)[C@@H](CO)O1,0.608,-0.313,-0.422,-0.0467 (inactive),0.59,0.363,0.475,0.609,0.381,0.694,0.792,-1.52,0.432,-0.36,-0.621,-0.148,-0.16,-0.0337,0.0268,-0.255
C[C@H](c1ccccc1)N1C(=O)[C@H]2[C@@H]3C(=CC[C@H]2C1=O)C(=O)[C@H]1O[C@H]1[C@H]3O,0.816,-0.191,-0.559,4.45 (inactive),0.388,0.359,0.626,0.359,0.87,0.527,-0.546,-4.71,0.429,-0.119,-0.932,-0.0405,0.0402,-0.416,0.326,-0.0114
C=CC[C@]1(C(=O)NCc2ccccc2)N=C(c2ccc(OCCCO)cc2)O[C@H]1c1ccccc1,0.689,0.213,1.06,0.332 (inactive),0.462,0.165,-0.29,0.291,-0.328,0.173,1.46,-2.41,-0.778,0.392,-0.483,-0.0944,0.696,0.257,1.62,2.46
CN(C)CCCNC(=O)[C@@H]1c2ccccc2C(=O)N(Cc2ccccc2)[C@H]1c1ccc(CO)cc1,0.0072,0.189,0.341,-0.00771 (inactive),-0.952,-0.383,-0.254,0.433,-0.354,1.33,-0.176,-1.24,0.186,-0.177,-0.981,-0.0527,-0.281,0.366,-0.668,-0.261
